# Reference: ChEMBL document CHEMBL1961873, “Compounds: GSK PKIS; Assays: Nanosyn kinase panel” (2012)
# Columns and labels:
# [1] = molecular target: Death-associated protein kinase 1 (Homo sapiens) (UniProt P53355); conditions: at 1 µM;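 further: each value is a mean inhibition figure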
# [2] = molecular target: T1, Serine/threonine-protein kinase DCLK2 (Homo sapiens) (UniProt Q8N568); conditions: at 0.1 µM
# T1 sequence (whole entry): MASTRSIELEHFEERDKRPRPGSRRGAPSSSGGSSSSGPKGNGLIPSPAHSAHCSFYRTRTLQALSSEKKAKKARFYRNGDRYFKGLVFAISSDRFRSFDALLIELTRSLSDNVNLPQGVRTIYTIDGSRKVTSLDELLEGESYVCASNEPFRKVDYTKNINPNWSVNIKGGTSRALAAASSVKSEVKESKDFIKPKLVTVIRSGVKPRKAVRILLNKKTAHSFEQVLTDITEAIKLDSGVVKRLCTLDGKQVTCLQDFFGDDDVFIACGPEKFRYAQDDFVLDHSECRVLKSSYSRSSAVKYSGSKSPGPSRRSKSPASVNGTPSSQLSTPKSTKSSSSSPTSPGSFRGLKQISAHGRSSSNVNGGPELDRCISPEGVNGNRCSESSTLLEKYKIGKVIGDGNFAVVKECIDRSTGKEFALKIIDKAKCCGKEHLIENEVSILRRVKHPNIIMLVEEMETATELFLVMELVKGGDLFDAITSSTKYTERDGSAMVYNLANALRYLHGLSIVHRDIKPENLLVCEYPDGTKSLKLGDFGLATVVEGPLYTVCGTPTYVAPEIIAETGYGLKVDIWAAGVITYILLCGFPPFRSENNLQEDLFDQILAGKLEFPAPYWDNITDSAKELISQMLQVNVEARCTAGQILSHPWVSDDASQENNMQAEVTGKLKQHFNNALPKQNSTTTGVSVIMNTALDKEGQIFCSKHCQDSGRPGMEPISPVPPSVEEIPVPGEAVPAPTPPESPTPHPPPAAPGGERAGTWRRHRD
# [3] = molecular target: T1, Serine/threonine-protein kinase DCLK2 (Homo sapiens); conditions: at 1 µM
# [4] = molecular target: MAP kinase-activated protein kinase 2 (Homo sapiens) (UniProt P49137); conditions: at 0.1 µM
# Chain of MAP kinase-activated protein kinase 2 (Homo sapiens) (P49137 whole entry, looked up): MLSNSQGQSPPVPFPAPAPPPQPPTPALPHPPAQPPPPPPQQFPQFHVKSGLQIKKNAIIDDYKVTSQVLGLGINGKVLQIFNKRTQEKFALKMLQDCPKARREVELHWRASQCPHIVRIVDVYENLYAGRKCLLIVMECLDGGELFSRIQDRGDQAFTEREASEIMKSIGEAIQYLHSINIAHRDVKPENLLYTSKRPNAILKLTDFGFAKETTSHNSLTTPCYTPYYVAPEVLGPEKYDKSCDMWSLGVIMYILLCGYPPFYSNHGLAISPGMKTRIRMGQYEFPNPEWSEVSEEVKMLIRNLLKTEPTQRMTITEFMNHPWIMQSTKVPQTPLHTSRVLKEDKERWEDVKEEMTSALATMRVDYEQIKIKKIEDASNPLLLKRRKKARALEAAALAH
# [5] = molecular target: MAP kinase-activated protein kinase 2 (Homo sapiens) (UniProt P49137); conditions: at 1 µM
# [6] = molecular target: MAP kinase-activated protein kinase 3 (Homo sapiens) (UniProt Q16644); conditions: at 0.1 µM
# [7] = molecular target: MAP kinase-activated protein kinase 3 (Homo sapiens) (UniProt Q16644); conditions: at 1 µM
# [8] = molecular target: Serine/threonine-protein kinase MARK1 (Homo sapiens) (UniProt Q9P0L2); conditions: at 0.1 µM
# Chain of Serine/threonine-protein kinase MARK1 (Homo sapiens) (Q9P0L2 whole entry, looked up): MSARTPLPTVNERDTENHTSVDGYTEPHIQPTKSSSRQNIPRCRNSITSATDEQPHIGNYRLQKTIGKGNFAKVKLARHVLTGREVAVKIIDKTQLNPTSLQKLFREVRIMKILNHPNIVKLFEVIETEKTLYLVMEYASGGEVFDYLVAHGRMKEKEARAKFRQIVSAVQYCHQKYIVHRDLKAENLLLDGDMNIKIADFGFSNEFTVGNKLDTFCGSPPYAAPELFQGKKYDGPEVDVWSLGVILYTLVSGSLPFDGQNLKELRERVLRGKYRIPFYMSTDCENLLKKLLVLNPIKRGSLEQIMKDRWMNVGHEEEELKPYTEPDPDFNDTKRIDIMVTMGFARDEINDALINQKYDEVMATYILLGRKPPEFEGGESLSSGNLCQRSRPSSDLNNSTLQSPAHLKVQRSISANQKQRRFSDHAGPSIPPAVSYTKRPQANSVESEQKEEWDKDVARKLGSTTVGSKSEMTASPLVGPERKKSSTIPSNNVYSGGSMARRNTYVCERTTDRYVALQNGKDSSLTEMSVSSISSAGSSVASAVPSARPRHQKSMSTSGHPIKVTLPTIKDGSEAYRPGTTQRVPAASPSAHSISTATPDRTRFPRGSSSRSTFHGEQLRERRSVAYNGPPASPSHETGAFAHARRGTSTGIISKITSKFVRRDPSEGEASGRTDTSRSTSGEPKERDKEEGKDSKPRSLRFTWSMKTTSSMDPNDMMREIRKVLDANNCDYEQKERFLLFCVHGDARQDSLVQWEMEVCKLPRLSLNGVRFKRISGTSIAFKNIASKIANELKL
# [9] = molecular target: Serine/threonine-protein kinase MARK1 (Homo sapiens) (UniProt Q9P0L2); conditions: at 1 µM
# [10] = molecular target: MAP/microtubule affinity-regulating kinase 3 (Homo sapiens) (UniProt P27448); conditions: at 0.1 µM
# [11] = molecular target: MAP/microtubule affinity-regulating kinase 3 (Homo sapiens) (UniProt P27448); conditions: at 1 µM
# [12] = molecular target: T2, MAP/microtubule affinity-regulating kinase 4 (Homo sapiens) (UniProt Q96L34); conditions: at 0.1 µM
# T2 sequence (whole entry): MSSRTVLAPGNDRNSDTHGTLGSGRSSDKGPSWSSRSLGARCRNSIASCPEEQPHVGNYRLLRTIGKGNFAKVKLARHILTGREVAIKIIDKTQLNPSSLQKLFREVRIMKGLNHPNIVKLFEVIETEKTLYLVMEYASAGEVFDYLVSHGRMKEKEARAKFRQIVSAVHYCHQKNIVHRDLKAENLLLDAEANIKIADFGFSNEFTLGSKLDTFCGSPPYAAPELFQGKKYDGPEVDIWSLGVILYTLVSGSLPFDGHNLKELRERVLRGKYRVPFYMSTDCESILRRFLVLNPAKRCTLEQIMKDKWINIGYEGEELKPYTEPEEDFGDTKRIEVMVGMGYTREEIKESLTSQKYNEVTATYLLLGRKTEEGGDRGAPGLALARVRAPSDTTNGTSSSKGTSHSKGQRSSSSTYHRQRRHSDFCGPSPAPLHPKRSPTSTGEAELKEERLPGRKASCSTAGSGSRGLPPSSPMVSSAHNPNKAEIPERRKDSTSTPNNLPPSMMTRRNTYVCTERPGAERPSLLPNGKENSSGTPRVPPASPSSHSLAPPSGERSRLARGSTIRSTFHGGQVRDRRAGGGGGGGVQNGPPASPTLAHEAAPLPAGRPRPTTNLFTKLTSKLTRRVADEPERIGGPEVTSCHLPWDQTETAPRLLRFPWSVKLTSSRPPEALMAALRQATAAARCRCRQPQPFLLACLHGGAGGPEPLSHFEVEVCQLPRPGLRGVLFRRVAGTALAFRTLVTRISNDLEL
# [13] = molecular target: T2, MAP/microtubule affinity-regulating kinase 4 (Homo sapiens); conditions: at 1 µM
# [14] = molecular target: Maternal embryonic leucine zipper kinase (Homo sapiens) (UniProt Q14680); conditions: at 0.1 µM
# Chain of Maternal embryonic leucine zipper kinase (Homo sapiens) (Q14680 whole entry, looked up): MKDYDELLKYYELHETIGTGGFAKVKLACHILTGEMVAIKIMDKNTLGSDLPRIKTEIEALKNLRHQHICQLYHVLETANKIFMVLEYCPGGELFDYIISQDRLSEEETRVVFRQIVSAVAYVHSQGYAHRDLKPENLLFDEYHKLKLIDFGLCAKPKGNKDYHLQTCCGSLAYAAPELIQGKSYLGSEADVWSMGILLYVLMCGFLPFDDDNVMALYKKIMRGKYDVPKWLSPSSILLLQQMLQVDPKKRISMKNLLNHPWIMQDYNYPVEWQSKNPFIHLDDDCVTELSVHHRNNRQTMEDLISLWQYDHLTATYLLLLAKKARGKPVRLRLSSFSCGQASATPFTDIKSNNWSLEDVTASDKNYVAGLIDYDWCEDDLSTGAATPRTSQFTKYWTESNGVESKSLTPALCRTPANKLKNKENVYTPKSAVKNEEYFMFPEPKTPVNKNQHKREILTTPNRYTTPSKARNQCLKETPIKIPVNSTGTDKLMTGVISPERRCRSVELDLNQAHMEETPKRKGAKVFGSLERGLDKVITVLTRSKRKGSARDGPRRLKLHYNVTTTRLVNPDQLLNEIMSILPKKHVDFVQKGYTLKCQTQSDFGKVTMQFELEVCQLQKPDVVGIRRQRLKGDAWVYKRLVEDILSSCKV
# [15] = molecular target: Maternal embryonic leucine zipper kinase (Homo sapiens) (UniProt Q14680); conditions: at 1 µM
# [16] = molecular target: MAP kinase-interacting serine/threonine-protein kinase 1 (Homo sapiens) (UniProt Q9BUB5); conditions: at 0.1 µM
# Chain of MAP kinase-interacting serine/threonine-protein kinase 1 (Homo sapiens) (Q9BUB5 whole entry, looked up): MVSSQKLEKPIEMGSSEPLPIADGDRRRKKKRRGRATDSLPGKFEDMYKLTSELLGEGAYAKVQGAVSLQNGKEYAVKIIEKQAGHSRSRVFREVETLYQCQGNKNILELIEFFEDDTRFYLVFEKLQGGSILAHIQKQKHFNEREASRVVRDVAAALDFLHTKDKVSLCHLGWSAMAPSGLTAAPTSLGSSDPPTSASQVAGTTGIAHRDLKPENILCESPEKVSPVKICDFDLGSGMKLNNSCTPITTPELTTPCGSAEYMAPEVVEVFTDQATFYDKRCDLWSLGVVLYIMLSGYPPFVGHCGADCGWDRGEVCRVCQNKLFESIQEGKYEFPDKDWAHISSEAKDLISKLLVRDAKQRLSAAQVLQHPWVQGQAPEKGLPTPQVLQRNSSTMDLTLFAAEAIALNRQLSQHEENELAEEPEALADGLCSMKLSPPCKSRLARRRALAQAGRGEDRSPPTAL
# [17] = molecular target: MAP kinase-interacting serine/threonine-protein kinase 1 (Homo sapiens) (UniProt Q9BUB5); conditions: at 1 µM
# [18] = molecular target: MAP kinase-interacting serine/threonine-protein kinase 2 (Homo sapiens) (UniProt Q9HBH9); conditions: at 0.1 µM
# Chain of MAP kinase-interacting serine/threonine-protein kinase 2 (Homo sapiens) (Q9HBH9 whole entry, looked up): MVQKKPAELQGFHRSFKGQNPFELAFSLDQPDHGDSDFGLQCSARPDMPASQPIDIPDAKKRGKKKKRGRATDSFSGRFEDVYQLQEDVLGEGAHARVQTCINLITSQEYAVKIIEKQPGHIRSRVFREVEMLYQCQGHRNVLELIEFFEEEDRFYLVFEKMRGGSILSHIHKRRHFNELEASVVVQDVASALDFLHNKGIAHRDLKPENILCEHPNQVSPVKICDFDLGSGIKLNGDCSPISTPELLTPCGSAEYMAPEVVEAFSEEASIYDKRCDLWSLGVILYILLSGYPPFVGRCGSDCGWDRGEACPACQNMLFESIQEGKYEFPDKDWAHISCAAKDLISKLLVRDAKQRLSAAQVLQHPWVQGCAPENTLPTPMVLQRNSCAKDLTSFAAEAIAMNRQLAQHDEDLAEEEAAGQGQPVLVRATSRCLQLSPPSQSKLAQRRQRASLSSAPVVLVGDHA
# [19] = molecular target: MAP kinase-interacting serine/threonine-protein kinase 2 (Homo sapiens) (UniProt Q9HBH9); conditions: at 1 µM
# [20] = molecular target: Serine/threonine-protein kinase MARK2 (Homo sapiens) (UniProt Q7KZI7); conditions: at 0.1 µM;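 further: mean percent inhibition of PAR-1Balpha kinase activity, reported from the GSK PKIS screen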
# Chain of Serine/threonine-protein kinase MARK2 (Homo sapiens) (Q7KZI7 whole entry): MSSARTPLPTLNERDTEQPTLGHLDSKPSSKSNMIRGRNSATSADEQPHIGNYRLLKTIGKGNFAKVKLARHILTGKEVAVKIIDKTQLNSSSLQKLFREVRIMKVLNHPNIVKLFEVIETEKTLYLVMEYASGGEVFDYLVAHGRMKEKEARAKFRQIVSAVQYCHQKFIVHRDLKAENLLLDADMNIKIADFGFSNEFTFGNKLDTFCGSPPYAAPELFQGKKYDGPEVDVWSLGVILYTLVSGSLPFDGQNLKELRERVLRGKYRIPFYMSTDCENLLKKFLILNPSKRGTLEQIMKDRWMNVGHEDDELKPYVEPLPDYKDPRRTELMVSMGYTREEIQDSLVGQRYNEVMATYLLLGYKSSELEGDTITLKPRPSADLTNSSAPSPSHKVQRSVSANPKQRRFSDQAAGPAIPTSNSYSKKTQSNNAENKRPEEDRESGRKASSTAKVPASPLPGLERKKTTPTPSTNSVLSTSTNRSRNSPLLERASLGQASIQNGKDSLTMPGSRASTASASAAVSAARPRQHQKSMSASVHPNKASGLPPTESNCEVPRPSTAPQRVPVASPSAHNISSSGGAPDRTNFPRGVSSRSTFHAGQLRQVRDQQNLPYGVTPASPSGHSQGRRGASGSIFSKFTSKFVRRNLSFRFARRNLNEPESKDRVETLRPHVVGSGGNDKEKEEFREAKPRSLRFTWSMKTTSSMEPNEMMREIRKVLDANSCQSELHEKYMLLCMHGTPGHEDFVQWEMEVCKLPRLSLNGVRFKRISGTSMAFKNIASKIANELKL
# Chain of Death-associated protein kinase 1 (Homo sapiens) (P53355 whole entry, looked up): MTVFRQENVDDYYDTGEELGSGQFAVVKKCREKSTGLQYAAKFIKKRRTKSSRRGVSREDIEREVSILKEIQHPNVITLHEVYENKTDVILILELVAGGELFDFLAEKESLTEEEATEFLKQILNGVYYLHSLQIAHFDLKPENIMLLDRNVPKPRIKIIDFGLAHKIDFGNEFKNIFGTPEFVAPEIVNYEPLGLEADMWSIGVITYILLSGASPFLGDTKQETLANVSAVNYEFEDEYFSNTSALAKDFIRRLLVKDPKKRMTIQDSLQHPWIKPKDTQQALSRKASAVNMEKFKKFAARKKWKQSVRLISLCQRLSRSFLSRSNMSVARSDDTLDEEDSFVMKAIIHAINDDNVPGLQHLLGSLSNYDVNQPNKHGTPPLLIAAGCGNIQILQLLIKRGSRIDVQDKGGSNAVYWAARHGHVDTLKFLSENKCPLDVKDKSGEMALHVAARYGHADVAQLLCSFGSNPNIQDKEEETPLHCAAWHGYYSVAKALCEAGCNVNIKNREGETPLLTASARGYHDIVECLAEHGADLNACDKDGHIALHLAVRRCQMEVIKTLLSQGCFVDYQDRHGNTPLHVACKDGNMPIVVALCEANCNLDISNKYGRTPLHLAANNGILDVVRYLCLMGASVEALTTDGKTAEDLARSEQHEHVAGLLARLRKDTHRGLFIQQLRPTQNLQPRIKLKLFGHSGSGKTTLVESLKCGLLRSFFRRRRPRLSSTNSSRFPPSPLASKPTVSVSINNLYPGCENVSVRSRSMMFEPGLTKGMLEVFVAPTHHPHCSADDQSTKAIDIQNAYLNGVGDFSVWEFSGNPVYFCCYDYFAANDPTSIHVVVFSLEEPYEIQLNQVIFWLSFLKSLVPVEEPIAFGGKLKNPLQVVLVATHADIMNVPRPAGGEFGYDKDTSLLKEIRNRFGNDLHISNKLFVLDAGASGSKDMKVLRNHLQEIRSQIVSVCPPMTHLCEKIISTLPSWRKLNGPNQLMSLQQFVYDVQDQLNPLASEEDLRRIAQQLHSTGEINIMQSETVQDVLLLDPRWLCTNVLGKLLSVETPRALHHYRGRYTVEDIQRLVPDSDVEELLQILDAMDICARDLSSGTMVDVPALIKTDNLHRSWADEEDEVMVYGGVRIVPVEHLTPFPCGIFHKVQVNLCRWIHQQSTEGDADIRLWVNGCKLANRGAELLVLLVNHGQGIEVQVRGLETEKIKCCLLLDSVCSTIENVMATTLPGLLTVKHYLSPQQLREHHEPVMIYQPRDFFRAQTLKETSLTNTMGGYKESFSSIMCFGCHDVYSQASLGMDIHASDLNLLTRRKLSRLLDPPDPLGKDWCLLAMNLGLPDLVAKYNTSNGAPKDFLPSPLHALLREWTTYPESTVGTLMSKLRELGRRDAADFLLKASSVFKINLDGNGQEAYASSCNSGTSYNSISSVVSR
Structure (SMILES),inhibition [1],inhibition [2],inhibition [3],inhibition [4],inhibition [5],inhibition [6],inhibition [7],inhibition [8],inhibition [9],inhibition [10],inhibition [11],inhibition [12],inhibition [13],inhibition [14],inhibition [15],inhibition [16],inhibition [17],inhibition [18],inhibition [19],inhibition [20]
CCS(=O)(=O)c1ccc(OC)c(Nc2ncc(-c3ccccc3Cl)o2)c1,4.97%,-0.26%,5.11%,0.24%,-0.21%,2.9%,3.29%,0.31%,0.38%,1.45%,-1.14%,-1.13%,0.41%,-0.46%,3.44%,1.1%,5.2%,0.17%,7.7%,1.4%
O=C(NCC1CC1)c1ccc(-c2cccc(C(=O)NC3CC3)c2)cc1,3.86%,1.31%,-0.41%,0.95%,1.17%,2%,3.94%,2.23%,1.62%,4.12%,6.77%,0.89%,0.47%,1.66%,0.83%,1.09%,0.19%,-1.06%,0.04%,0.08%
Cc1nnc(-c2ccc(C)c(-c3ccc(C(=O)NCc4ccc(Cl)cc4)cc3)c2)o1,1.9%,-1.39%,-8.11%,1.41%,0.78%,5.02%,15.7%,2.82%,4.92%,0.14%,-1.1%,2.02%,1.96%,4.87%,5.52%,2.03%,6.45%,0.86%,1.57%,1.6%
C[C@@H](Oc1cc(-n2cnc3ccc(OC4CCN(C)CC4)cc32)sc1C(N)=O)c1ccccc1Cl,1.99%,-3.12%,-1.54%,1.32%,2.41%,3.38%,3.91%,3.46%,8.24%,4.33%,8.01%,2.31%,5.68%,6.66%,26.9%,3.58%,17.6%,3.77%,21%,2.47%
COc1cc(Nc2ncc3c(C)nc(-c4cccc(C(F)(F)F)c4)n3n2)cc(OC)c1OC,1.2%,0.76%,-1.04%,1.86%,2.09%,4.68%,5.16%,2.7%,15.5%,1.84%,7.63%,1.28%,7.81%,13.1%,63.1%,3.56%,7.34%,2.94%,6%,0.26%
COc1cccc(-n2cnc3c(N/N=C/c4ccncc4)ncnc32)c1,-2.81%,-3.07%,-0.03%,-0.39%,-0.48%,-0.9%,-2.07%,1.01%,6.09%,1.08%,3.88%,0.84%,4.83%,-1.92%,-4.7%,0.43%,16.5%,3.13%,13.7%,0.99%
O=C1Nc2ccccc2/C1=C/Nc1ccc(-n2cncn2)cc1,7.29%,1.71%,-2.02%,2.96%,2.54%,3.98%,3.15%,5.86%,25.4%,3.28%,36.4%,3.35%,17.9%,6.89%,25.8%,7.6%,14.8%,2.4%,8.07%,1.47%
CCc1cccc(CC)c1/C=C/c1cncc(C(=O)NC)c1,4.2%,1.1%,1.19%,0.82%,0.99%,4.47%,3.44%,2.28%,1.27%,3.86%,0.43%,0.15%,1.03%,1.61%,3.83%,1.04%,3.27%,0.49%,1.79%,-0.01%
CCc1nccc2c1nc(-c1nonc1N)n2CC,2.17%,-1.22%,4.54%,-0.33%,-0.34%,0.57%,2.5%,1.68%,1.49%,1%,-0.48%,0.74%,0.5%,-0.92%,0.69%,-0.04%,2.83%,-0.46%,4.5%,0.35%
CNC(=O)c1cncc(/C=C/c2c(C)cccc2C)c1,0.45%,-0.24%,-2.53%,0.41%,-0.68%,0.6%,0.25%,0.88%,0.89%,0.44%,2%,-0.27%,1.46%,-1.92%,0.37%,-0.2%,8.06%,0.57%,5.36%,0.03%
Fc1ccc(-c2ncn(C3CCNCC3)c2-c2ccnc(Oc3ccc(Oc4ccccc4)cc3)n2)cc1,13.2%,-0.37%,2.31%,5.15%,7.84%,37.5%,46.2%,2.1%,4.13%,2.76%,2.05%,0.75%,2.59%,6.35%,11.1%,1.1%,1.53%,0.72%,1.76%,2.71%
